Here are results for 13 compounds from PubChem BioAssay (EPA / NIEHS).

Assay [1] is described as follows: CEETOX_H295R_11DCORT: CeeTox H295R High-throughput Steroidogenesis Assay for 11-Deoxycortisol (11DCORT) (AID 2283432; active = hit-call score of the fitted dose curve at least 0.9, where 1 is the maximum; inactive = score below 0.9;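 for AC50: 11-deoxycortisol secreted into the medium measured by LC-MS/MS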). As to conditions: actives raise or lower the signal. The gist of the method: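 Human adrenal H295R cells were prestimulated with 10 uM forskolin for 48 h, then exposed to test chemical (0.1% DMSO final) for 48 h. Medium 11-deoxycortisol was quantified by MTBE extraction and HPLC-MS/MS; bidirectional fitting relative to DMSO.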

Assay [2] in a line: CEETOX_H295R_OHPREG: CeeTox H295R High-throughput Steroidogenesis Assay for OH-Pregnenolone (OHPREG) (AID 2283434; active = hit-call score of the fitted dose curve at least 0.9, where 1 is the maximum; inactive = score below 0.9). The conditions noted are these: actives raise or lower the signal. The gist of the method:
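Human adrenal H295R cells were prestimulated 48 h with 10 uM forskolin, then exposed 48 h to chemical in 0.1% DMSO. Medium 17alpha-hydroxypregnenolone was quantified by HPLC-MS/MS after MTBE extraction; bidirectional fitting versus DMSO baseline.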

Assay [3] is described as follows: CEETOX_H295R_CORTIC: CeeTox H295R High-throughput Steroidogenesis Assay for Corticosterone (CORTIC) (AID 2283437; active = hit-call score of the fitted dose curve at least 0.9, where 1 is the maximum; inactive = score below 0.9;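 note: corticosterone secreted into medium quantified by mass spectrometry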). As to conditions: actives raise or lower the signal. The essentials: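 H295R cells were prestimulated 48 h with 10 uM forskolin, then exposed 48 h to test chemical in 0.1% DMSO. Medium corticosterone was MTBE-extracted and quantified by HPLC-MS/MS; bidirectional fit versus DMSO baseline.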

The nature of assay [4]: CEETOX_H295R_CORTISOL: CeeTox H295R High-throughput Steroidogenesis Assay for Cortisol (AID 2283438; active = hit-call score of the fitted dose curve at least 0.9, where 1 is the maximum; inactive = score below 0.9;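 note: cortisol secreted into medium quantified by LC-MS/MS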). As to conditions: actives raise or lower the signal. The essentials:
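Forskolin 10 uM 48 h prestim → test cmpd in DMSO (0.1% final) 48 h → medium MTBE-extracted → LC-MS/MS cortisol vs 7-pt std curve. Gain/loss of signal fitted vs DMSO. MTT viability in same wells.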

Assay [5] is described as follows: CEETOX_H295R_DOC: CeeTox H295R High-throughput Steroidogenesis Assay for DOC (AID 2283439; active = hit-call score of the fitted dose curve at least 0.9, where 1 is the maximum; inactive = score below 0.9). The conditions noted are these: actives raise or lower the signal. The essentials:
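Readout: 11-deoxycorticosterone in culture medium by reverse-phase C18 HPLC with ESI+ tandem MS after MTBE extraction. Cells: H295R, forskolin-primed (10 uM, 48 h), chemical-treated 48 h; DMSO 0.1% final. Activity fitted bidirectionally versus DMSO.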

The nature of assay [6]: CEETOX_H295R_ESTRADIOL: CeeTox H295R High-throughput Steroidogenesis Assay for Estradiol (AID 2283440; active = hit-call score of the fitted dose curve at least 0.9, where 1 is the maximum; inactive = score below 0.9;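 note: estradiol secreted into medium quantified by LC-MS/MS after dansyl derivatisation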). As to conditions: actives raise or lower the signal. The essentials: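 H295R, 48 h forskolin (10 uM) prestim → 48 h compound, 0.1% DMSO final. Estradiol in medium: MTBE extraction, dansyl chloride derivatization, LC-MS/MS. Fit bidirectional vs DMSO baseline; MTT viability in same wells.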

Assay [7] is described as follows: CEETOX_H295R_ESTRONE: CeeTox H295R High-throughput Steroidogenesis Assay for Estrone (AID 2283441; active = hit-call score of the fitted dose curve at least 0.9, where 1 is the maximum; inactive = score below 0.9;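 note: estrone secreted into medium measured by LC-MS/MS after dansyl derivatization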). As to conditions: actives raise or lower the signal. The essentials: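 H295R cells prestimulated 48 h with 10 uM forskolin, then exposed 48 h to chemicals in 0.1% DMSO final; estrone in medium extracted with MTBE, dansyl-derivatized, quantified by HPLC-MS/MS; bidirectional fitting versus DMSO, viability by MTT.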

Assay [8] deals with Cellular tumor antigen p53 (Homo sapiens) (UniProt P04637). The assay is described as follows: TOX21_p53_BLA_p2_ratio: Tox21 HCT-116 p53 Agonism Beta-lactamase Assay, Ratio, Phase 2 (AID 2283592). The gist of the method: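 In this cell-based reporter format, HCT116 cells were dosed with chemicals delivered from DMSO by 217-fold dilution and incubated 16 h at 37C. Emission at 460 and 530 nm after 2 h CCF4-AM loading provided the ratio, fitted upward versus DMSO.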

The nature of assay [9]: TOX21_p53_BLA_p4_viability: Viability Assessment in the Tox21 HCT-116 p53 Agonism Beta-lactamase Assay, Phase 4 (AID 2283597).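 Note: hits lower the luminescence signal meaning cytotoxicity.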 The essentials: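 We seeded HCT116 p53 reporter cells at 4000/well and waited 5 h. We then added compounds in DMSO at a 217-fold dilution and incubated for 16 h. Viability was read as CellTiter-Glo luminescence after 30 min at RT.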
Assay [10] has as its target Cellular tumor antigen p53 (Homo sapiens) (UniProt P04637). Description: TOX21_p53_BLA_p5_ratio: Tox21 HCT-116 p53 Agonism Beta-lactamase Assay, Ratio, Phase 5 (AID 2283599). The essentials: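 HCT-116 cells carrying a p53-inducible beta-lactamase reporter were seeded at 4000 cells/well and dosed after 5 h with compound in DMSO (217-fold dilution). After 16 h at 37C, CCF4-AM substrate was added for 2 h, and the 460/530 nm emission ratio was scored as gain-of-signal versus DMSO.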

The nature of assay [11]: TOX21_p53_BLA_p5_viability: Viability Assessment in the Tox21 HCT-116 p53 Agonism Beta-lactamase Assay, Phase 5 (AID 2283600). The gist of the method: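 Compounds, pinned from DMSO at 217-fold dilution, were left on the cells for 16 h. The viability endpoint was ATP content measured by CellTiter-Glo luminescence, where falling signal reflects cytotoxicity.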
Assay [12] has as its target Cellular tumor antigen p53 (Homo sapiens) (UniProt P04637). The assay is described as follows: TOX21_p53_BLA_p4_ratio: Tox21 HCT-116 p53 Agonism Beta-lactamase Assay, Ratio, Phase 4 (AID 2283601). The gist of the method: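 HCT116 cells carrying an inducible beta-lactamase reporter were plated at 4000 cells/well, rested 5 h, then exposed to compounds in DMSO (217-fold dilution) for 16 h at 37C. CCF4-AM substrate was loaded 2 h at room temperature; 460/530 nm emission ratio scored gain-of-signal versus DMSO.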

Assay [13] concerns the target Peroxisome proliferator-activated receptor gamma (Homo sapiens) (UniProt P37231). Description: OT_PPARg_PPARgSRC1_1440: Odyssey Thera (OT) 24-hour Protein-Complementation Assay for Peroxisome Proliferator-activated Receptor Gamma/ SRC-1 Co-activator (AID 2283388).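 Note: nuclear to cytoplasmic ratio of reconstituted Venus YFP fluorescence in fixed imaged cells.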 The gist of the method: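 Readout: nuclear-to-cytoplasmic 488 nm fluorescence ratio, ≥350 cells per image, 8 images per well, after 24 h compound exposure of HEK293T expressing PPARg/SRC-1 split-YFP fusions. Activity fitted in positive direction against DMSO.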

Assay [14] can be described thus: TOX21_p53_BLA_p2_viability: Viability Assessment in the Tox21 HCT-116 p53 Agonism Beta-lactamase Assay, Phase 2 (AID 2283591).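 Note: compound exposure lasted 16 h at 37 °C; actives lower the ATP signal meaning cytotoxicity.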 The essentials: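 HCT-116 p53-bla cells (4000/well) rested 5 h at 37C, then received compounds in DMSO (217-fold dilution) for 16 h at 37C, 5% CO2. After the CCF4 read, CellTiter-Glo was added; ATP luminescence was read after 30 min at room temperature.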

Assay [15] in a line: TOX21_p53_BLA_p3_viability: Viability Assessment in the Tox21 HCT-116 p53 Agonism Beta-lactamase Assay, Phase 3 (AID 2283593).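 Note: cells exposed to compound for 16 h before reading.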 The gist of the method:
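HCT-116 cells (4000/well) rested 5 h at 37C, then got DMSO compounds by pin tool (217-fold dilution) for 16 h at 37C, 5% CO2. After the bla read, CellTiter-Glo was added and luminescence read at 30 min, room temperature.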

The target in assay [16] is Cellular tumor antigen p53 (Homo sapiens) (UniProt P04637). The assay is described as follows: TOX21_p53_BLA_p3_ratio: Tox21 HCT-116 p53 Agonism Beta-lactamase Assay, Ratio, Phase 3 (AID 2283596). The essentials: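 HCT116 p53-bla cells (4000/well) given compound in DMSO (217-fold dilution) after 5 h, incubated 16 h at 37C. CCF4-AM substrate 2 h at room temperature; 460/530 nm emission ratio, gain fitted against DMSO.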

Assay [17] in a line: CCTE_Simmons_CellTiterGLO_HEK293T: Viability Assessment in CCTE's Assays for Thyroperoxidase (TPO) Inhibition, Simmons Lab (AID 2283665).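 For AC50: cells exposed to compound for 24 h before readout; actives reduce ATP signal below DMSO vehicle meaning cytotoxicity.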 The gist of the method: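 HEK293T, 10 000 cells/well, DMEM + 1% FBS; 8-pt titration 5 nM–87.5 uM [final], 0.5% DMSO; 24 hr, 37C, 5% CO2; CellTiter-Glo luminescence; n=3 biological replicates.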
Assay [18] is described as follows: ATG_XTT_Cytotoxicity: Cytotoxicity Assessment in the Attagene TRANS-FACTORIAL HepG2 Assay (AID 2283584).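 For AC50: cells exposed to compound for 24 h before reading; active means loss of viability signal versus DMSO baseline.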 The gist of the method:
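XTT readout of cell number in transfected HepG2 cells, 24 h post-dosing; DMSO serves as negative control and baseline, with activity taken as loss of viability signal.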

Assay [19] in a line: CEETOX_H295R_ANDR: CeeTox H295R High-throughput Steroidogenesis Assay for Androstenedione (ANDR) (AID 2283436; active = hit-call score of the fitted dose curve at least 0.9, where 1 is the maximum; inactive = score below 0.9). The conditions noted are these: actives raise or lower the signal. The gist of the method:
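H295R human adrenal cells (passages ≤10) were exposed to test chemicals for 48 h; androstenedione in medium was MTBE-extracted and quantified by HPLC-MS/MS against a 7-point standard curve. Bidirectional fitting used DMSO as baseline.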

A short description of assay [20]: CEETOX_H295R_TESTO: CeeTox H295R High-throughput Steroidogenesis Assay for Testosterone (TESTO) (AID 2283457; active = hit-call score of the fitted dose curve at least 0.9, where 1 is the maximum; inactive = score below 0.9). The conditions noted are these: actives raise or lower the signal. The essentials: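 Readout: testosterone quantified by HPLC-MS/MS (C18, ESI positive) after MTBE liquid-liquid extraction of culture medium. Cells were H295R, 48 h chemical exposure per OECD 456 with modifications. Gain or loss of signal fitted relative to DMSO.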

The structures appear in SMILES notation. Values joined by “and” are separate entries in the source; they are usually repeats but may differ in a detail not shown here. Equal entries are not always repeated. Inconclusive results are not listed. The source holds several records for some structures; these can differ, active in one and inactive in another. Active and inactive are the calls of the source. Rule for the calls, unless noted: active = hit-call score of the fitted dose curve at least 0.9, where 1 is the maximum; inconclusive = response in the unintended direction; inactive = score below 0.9.

Chain of Cellular tumor antigen p53 (Homo sapiens) (P04637 whole entry, looked up): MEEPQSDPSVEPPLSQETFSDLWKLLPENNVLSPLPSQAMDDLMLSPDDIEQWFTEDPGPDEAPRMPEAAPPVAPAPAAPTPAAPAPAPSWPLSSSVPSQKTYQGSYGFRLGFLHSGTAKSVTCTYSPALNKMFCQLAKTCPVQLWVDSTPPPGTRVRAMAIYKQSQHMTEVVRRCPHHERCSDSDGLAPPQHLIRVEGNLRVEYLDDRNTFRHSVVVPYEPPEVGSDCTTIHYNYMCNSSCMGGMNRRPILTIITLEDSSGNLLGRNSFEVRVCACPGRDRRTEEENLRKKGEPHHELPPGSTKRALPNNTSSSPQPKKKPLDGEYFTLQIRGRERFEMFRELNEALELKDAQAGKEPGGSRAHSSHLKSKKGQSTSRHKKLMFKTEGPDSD
Chain of Peroxisome proliferator-activated receptor gamma (Homo sapiens) (P37231 whole entry, looked up, the tested form may be a part): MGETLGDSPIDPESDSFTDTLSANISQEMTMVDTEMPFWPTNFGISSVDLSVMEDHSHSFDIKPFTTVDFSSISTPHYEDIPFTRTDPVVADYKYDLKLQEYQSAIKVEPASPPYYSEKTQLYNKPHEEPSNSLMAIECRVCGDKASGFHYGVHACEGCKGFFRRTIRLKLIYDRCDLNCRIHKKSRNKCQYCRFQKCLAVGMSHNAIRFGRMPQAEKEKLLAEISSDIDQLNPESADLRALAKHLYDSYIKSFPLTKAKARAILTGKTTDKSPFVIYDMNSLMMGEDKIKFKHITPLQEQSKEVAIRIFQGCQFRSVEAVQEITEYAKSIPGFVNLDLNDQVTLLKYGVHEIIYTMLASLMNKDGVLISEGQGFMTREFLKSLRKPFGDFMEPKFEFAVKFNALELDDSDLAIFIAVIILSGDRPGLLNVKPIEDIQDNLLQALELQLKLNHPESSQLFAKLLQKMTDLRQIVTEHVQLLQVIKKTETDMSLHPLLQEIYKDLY

One may read the AC50 as the midpoint of the concentration-response curve, whichever way the signal moves. For the compound `O=C(Nc1ccccc1SSc1ccccc1NC(=O)c1ccccc1)c1ccccc1`, the result in assay [1], in assay [2], in assay [3], in assay [4], in assay [5] and in [6] was inactive. In addition, the compound was called inactive in [7], in [9] and in assay [11]. For the same compound, the AC50 in assay [8] is 58.3 µM (active) and 56.6 µM (active); in [10], 60 µM (active) and 53.4 µM (active); in assay [12], 65.5 µM (active) and 56.9 µM (active).

Regarding `CCCCC/C=C\C/C=C\CCCCCCCC(=O)OC`, the outcome in assay [13], in assay [14], in assay [8], in assay [15], in assay [16] and in assay [9] was inactive. Also, the result in assay [10], in [11] and in assay [12] was inactive. Further, the AC50 in [14] is 66.2 µM (active); in assay [8], 74.7 µM (active); in assay [10], 73.3 µM (active); in assay [17], 58.4 µM (active).

On to `CC/C=C\C/C=C\C/C=C\CCCCCCCC(=O)O`, for which the result in assay [13] and in assay [17] was inactive.

As for `CC(C)(C)c1ccc(OC(=O)c2ccccc2O)cc1`, the compound was called inactive in assay [13], in assay [18], in assay [14], in [8], in assay [9] and in assay [12].

Take `Cc1cc(C)c(C(=O)O)c(C)c1`: the compound was classed as inactive in assay [13], in [18], in assay [8], in assay [16], in assay [10] and in [12].

As for `CCCCOCCOC(=O)COc1nc(Cl)c(Cl)cc1Cl`, the compound was classed as inactive in assay [13], in assay [8], in [15], in [16], in assay [9] and in assay [10]. Further, the result in assay [12] was inactive.

For `CC1=NN(c2cc(S(=O)(=O)O)ccc2Cl)C(=O)C1N=Nc1ccccc1` (stereo not given), the compound was called inactive in [13], in assay [18], in assay [8], in assay [9], in assay [10] and in [12].

For the compound `CNC(=S)NN`, the call in assay [13], in assay [18], in assay [8], in assay [12] and in assay [17] was inactive.

In the case of `CO[Si](CCC1CCC2OC2C1)(OC)OC` (stereo not given), the call in assay [1], in assay [2], in assay [19], in assay [3], in [4] and in assay [5] was inactive. Also, the compound was called inactive in [20].

In the case of `O=S1(=O)OC(c2ccc(O)cc2)(c2ccc(O)cc2)c2ccccc21`, the compound was classed as inactive in assay [13]. Moreover, in assay [17], the AC50 was 72 µM (active) and the result was inactive.

Consider `C1=CCCC1`, for which the compound was classed as inactive in assay [1], in [19], in assay [3], in assay [4], in assay [5] and in assay [20]. In addition, the compound was classed as inactive in assay [18].

For `C#CC1(O)CC[C@H]2[C@@H]3CCC4=CCCC[C@@H]4[C@H]3CC[C@@]21C` (stereo not given in full), the AC50 in assay [1] was 7.32 µM (active); in assay [4] it was 7.01 µM (active); in assay [5] it was 2.03 µM (active); in [18], 42.3 µM (active); in assay [14], 57.2 µM (active); in assay [8], 87.7 µM (active). Besides, the AC50 in assay [15] is 83.3 µM (active); in assay [9], 55.7 µM (active); in assay [10], 86.1 µM (active); in [11], 46.1 µM (active); in assay [12], 84.8 µM (active). The compound was classed as inactive in assay [2], in assay [3], in assay [14], in [8], in assay [15] and in assay [11].

Consider `CCCCCCCC/C=C\CCCCCCCC(=O)O`, for which the compound was called inactive in assay [13], in assay [14], in assay [8], in assay [15], in assay [16] and in [9]. For the same compound, the result in assay [10], in [11] and in assay [12] was inactive.
